This note sets out measurements from PubChem BioAssay AID1645886 (National Center for Advancing Translational Sciences (NCATS), 2021).

Where “and” joins values, the source holds several entries; their conditions need not be identical. Equal values may be shown once. Hit rate of the full screen: of about 16,000 compounds, about 260 (1.6%) were called active. Inconclusive results (about 14%) are left out. Calls follow the shape of the dose curve; as a rule, active = well fitted inhibition curve with a large enough effect; inconclusive = small, poorly fitted or top-dose-only effect; inactive = no such curve, though single readings can be large or run the other way. Many of the other results were omitted from the sample, so actives are more common in it than they were. Some structures have more than one record in an assay (separate samples or runs), and their calls can disagree. *1 amine or outer side, *2 acyl side, *3 side chain or, on linkers, in order; H or OH if unused. Where a SMILES comes first, the peptide text is derived from it. Bridges are numbered along the chain shown (N, C = ends). [ ]: non-standard residue; d: D form. The star is where a group is joined. X12 = NC1=N[C@@H]([C@H](N[*:1])C(=O)[*:2])C[C@H](O)N1; ΔAla(Z-3-ureido) = NC(=O)N/C=C(\N)C(=O)O; β3hOrn = NCCC[C@H](N)CC(=O)*; Dap = NC[C@H](N)C(=O)O
Potency is read from the fitted curve at half-maximal effect.

Sequence of Rap guanine nucleotide exchange factor 4 (Homo sapiens) (Q8WZA2 whole entry, looked up): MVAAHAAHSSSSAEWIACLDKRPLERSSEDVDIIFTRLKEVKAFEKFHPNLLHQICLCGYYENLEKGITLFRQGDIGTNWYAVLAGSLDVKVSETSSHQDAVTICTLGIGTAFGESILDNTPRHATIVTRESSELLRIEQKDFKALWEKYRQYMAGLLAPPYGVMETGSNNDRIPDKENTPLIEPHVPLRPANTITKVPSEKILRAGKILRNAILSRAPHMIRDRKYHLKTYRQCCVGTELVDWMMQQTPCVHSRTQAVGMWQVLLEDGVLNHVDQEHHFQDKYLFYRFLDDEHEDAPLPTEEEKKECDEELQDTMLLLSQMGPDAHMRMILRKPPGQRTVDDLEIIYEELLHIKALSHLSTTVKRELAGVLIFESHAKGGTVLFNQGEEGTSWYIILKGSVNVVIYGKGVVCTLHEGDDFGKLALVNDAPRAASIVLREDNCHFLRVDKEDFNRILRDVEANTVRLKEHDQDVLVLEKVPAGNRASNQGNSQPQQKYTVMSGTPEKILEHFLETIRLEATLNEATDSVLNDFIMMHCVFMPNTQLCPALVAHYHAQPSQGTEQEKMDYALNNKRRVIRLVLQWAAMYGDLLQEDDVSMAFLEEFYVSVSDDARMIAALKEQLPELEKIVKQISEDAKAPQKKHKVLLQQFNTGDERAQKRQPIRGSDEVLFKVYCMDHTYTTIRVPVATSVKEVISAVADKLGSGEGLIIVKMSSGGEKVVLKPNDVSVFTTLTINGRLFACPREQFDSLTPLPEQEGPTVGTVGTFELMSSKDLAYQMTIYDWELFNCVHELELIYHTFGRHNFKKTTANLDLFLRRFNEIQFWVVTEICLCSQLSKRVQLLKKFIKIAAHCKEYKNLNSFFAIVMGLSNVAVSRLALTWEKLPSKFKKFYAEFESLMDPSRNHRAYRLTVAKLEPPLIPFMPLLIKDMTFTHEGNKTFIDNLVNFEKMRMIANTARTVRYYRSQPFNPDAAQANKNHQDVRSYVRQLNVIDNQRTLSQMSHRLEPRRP

The target in this assay is Rap guanine nucleotide exchange factor 4 (Homo sapiens) (UniProt Q8WZA2). Description: Validation qHTS for antagonist of cAMP-regulated guanine nucleotide exchange factor 4 (EPAC2). Also: nearly all actives have a fitted effect of over 40% in size. The note with it: EPAC2 Rap1B BODIPY-GDP exchange, fluorescence; series mostly up to 112 µM; activity, negative = inhibition: at the top concentration. The text has this:
Principle Investigator: Xiaodong Cheng Ph.D. The University of Texas Medical Branch, […], TX MLPCN Grant: NS066510 In multi-cellular eukaryotic organisms, the effects of cAMP are transduced by two ubiquitously-expressed intracellular cAMP receptors, the classic protein kinase A/cAMP-dependent protein kinase (PKA/cAPK) and the more recently discovered exchange protein directly activated by cAMP/cAMP-regulated guanine nucleotide exchange factor (EPAC/cAMP-GEF). Both PKA and EPAC are ubiquitously expressed in all tissues, and an increase in intracellular cAMP levels will lead to the activation of both PKA and EPAC. Therefore, careful dissections of the individual role and relative contribution of EPAC and PKA within the overall cAMP signaling in various model systems are critical for further elucidating the mechanism of cAMP signaling. To date no EPAC-specific antagonists and agonist, as well as isoform-specific agonists have been reported, and developing EPAC-specific pharmacological probes to determine the physiological functions that EPAC play in the overall cAMP-mediated signaling remains a major challenge within the research field. Furthermore, identified regulators of EPAC may lead to new mechanism-based therapeutic strategies specifically targeting the EPAC / cAMP-signaling components as EPAC has been implicated to play important roles in major human pathological conditions such as diabetes, heart disease, and cancer. This qHTS will be used to screen the Molecular Libraries Small Molecule Repository (MLSMR) as a concentration-titration series using the NCGC unique quantitative screening (qHTS) platform to find activators for EPAC1. In addition, this assay will also be used as a counterscreen for the EPAC2 qHTS. This fluorescent based assay is developed and validated for EPAC1 that measures exchange using EPAC effector Rap1 complex with BODIPY-GDP, a GDP analog with a tethered fluorophores. Activators are identified by monitoring the change in fluorescence signal as the exchanged free BODIPY-GDP has a reduced fluorescence compared to Rap1-bound BODIPY-GDP. Increase in signal (activation) is the desired outcome for the EPAC1 agonist while no activity in this assay is desired for the EPAC2 agonist counterscreen. Reference: [1] de Rooij, J., Zwartkruis, F. J., Verheijen, M. H., Cool, R. H., Nijman, S. M., Wittinghofer, A., and Bos, J.L. (1998) Nature 396, 474-477.
Briefly, three uL of reagents (100 nM EPAC2, 250 nM RAP1B-BODIPY-GDP, 50 uM GDP) were dispensed into a 1536-well Greiner black solid-bottom medium binding assay plate. Controls and test compounds (23 nL) were transferred to the plate via a Kalypsys pin tool equipped with a 1536-pin array. The plates were centrifuged at 1,000 rpm for 15 seconds followed by 5 minute incubation at room temperature. The assay plates were read at 5 minute intervals for 30 minutes in the ViewLux plate reader using 480nm excitation and 540nm emission filters. The results were normalized to the agonist positive control of 6.5 mM cAMP.
As for `FC(F)(F)c1cccc(-c2cn[nH]c2C2CCCN(Cc3cccn3-c3ccccn3)C2)c1` (stereo not drawn), the “activity, negative = inhibition” value is -16.2% (inactive).

`CCCCCCc1ccc(O)cc1O`: the Potency is 39.8 µM (active).

`CC(=O)NC(=O)c1ccccc1O`: the “activity, negative = inhibition” value is 23.4% (inactive).

Consider `NC1CCN(O)C1=O` (stereo not drawn), for which the “activity, negative = inhibition” value was 9.16% (inactive).

`N#Cc1ccccc1-c1ccc2ncnc(NCc3cccnc3)c2c1`: the “activity, negative = inhibition” value was -5.3% (inactive).

As for `CC1C(O)CC2C(C(=O)O)=CO[C@@H](O[C@H]3OC(CO)C(O)C(O)C3O)C21` (stereo partly drawn), the “activity, negative = inhibition” value is -1.93% (inactive).

For `COc1ccccc1CN1CC2(CCN(S(=O)(=O)c3ccccc3)CC2)C1`, the “activity, negative = inhibition” value is -22.4% (inactive).

For the compound `Cc1ccc(-c2ccnc(-n3ncc(C(=O)N(C)Cc4cccc5ncccc45)c3C3CC3)n2)o1`, the “activity, negative = inhibition” value was 5.35% (inactive).

`N#Cc1ccc(CN2CCCC3(CCN(C(=O)c4ccco4)CC3)C2)cc1`: the “activity, negative = inhibition” value was -18.6% (inactive).

For `COc1ccc2c(=O)cc(-c3ccccc3)oc2c1O`, the “activity, negative = inhibition” value was -30.4% (inactive).

In the case of `CCOC(=O)N1CCC(N2CCOc3ccc(CN4CCC(O)(c5cccnc5)CC4)cc3C2)CC1`, the Potency is 79.4 µM (active).

With `CC(C)(C)c1ccc(C(=O)C[N+]2(C)CCCc3ccccc32)cc1` (stereo not drawn), the “activity, negative = inhibition” value is -5.47% (inactive).

As to `CC(C)c1ccc2c(c1)c(SC(C)(C)C)c(CC(C)(C)C(=O)O)n2Cc1ccc(Cl)cc1`, the Potency entry was “inactive and 50.1 µM (active)”.

For `CCC(C)[C@H]1COCCS(=O)(=O)N1Cc1ccc(C)cc1` (stereo partly drawn), the Potency was 79.4 µM (active).

Turning to `NCCC[C@H](N)CC(=O)N[C@H]1CNC(=O)[C@H]([C@H]2C[C@H](O)NC(N)=N2)NC(=O)/C(=C/NC(N)=O)NC(=O)[C@H](CO)NC(=O)[C@H](CO)NC1=O` (β3hOrn-[Dap]SS[ΔAla(Z-3-ureido)][X12]; lactam 1-C), the “activity, negative = inhibition” value is -5.63% (inactive).

For `CC(=O)OCC(=O)C1CCC2C3CCC4=CC(=O)CC[C@@]4(C)C3CC[C@]12C` (stereo partly drawn), the “activity, negative = inhibition” value is -10.5% (inactive).

Turning to `O=C(Nc1cccc(F)c1)N1CC2(CCN(C(=O)c3csnn3)CC2)C1`, the “activity, negative = inhibition” value was -28.5% (inactive).

For the compound `CCC1(C2CCN(Cc3cccnc3)CC2)NC(=O)N(CC2COc3ccccc3O2)C1=O` (stereo not drawn), the “activity, negative = inhibition” value was -20.3% (inactive).

As for `CCCCC/C=C\C/C=C\CCCCCCCCCC(=O)O`, the “activity, negative = inhibition” value is -26.6% [at 11.4 µM] (inactive).

In the case of `C/C(Nc1ccc2oc(=O)ccc2c1)=C1/C(=O)CC2[C@@H]1C2(C)C` (stereo partly drawn), the “activity, negative = inhibition” value is 25% (inactive).

For `COc1ccccc1-c1ccnc(-n2ncc(C(=O)NCCCN3CCOCC3)c2C)n1`, the “activity, negative = inhibition” value was -2.97% (inactive).

With `COC(=O)N1CCC2(CCCN(Cc3ccccc3OC)C2)CC1`, the “activity, negative = inhibition” value is -12.2% (inactive).

With `Cc1cccc(-c2cc(=O)c3cc(C)ccc3o2)c1`, the “activity, negative = inhibition” value is -23.6% (inactive).

`NCCC(=O)c1ccccc1N`: the “activity, negative = inhibition” value was -11% (inactive).

Regarding `COc1ccccc1CNc1ncnc2ccc(-c3ccc4c(c3)OCO4)cc12`, the “activity, negative = inhibition” value is -17.6% (inactive).

As to `COC1(C2=NCCN2)COc2ccccc2O1` (stereo not drawn), the “activity, negative = inhibition” value was -22% (inactive).

For `O=C(O)C[C@@H]1NC(=O)[C@H](Cc2ccccc2)NC1=O`, the “activity, negative = inhibition” value is -8.54% (inactive).

As for `O=C(c1cn(CC2CCCN(Cc3cc4ccccc4s3)C2)nn1)N1CCCC1` (stereo not drawn), the “activity, negative = inhibition” value is -18.8% (inactive).

In the case of `CCOc1ccc2nc(N3CCCN(CCCn4cccn4)CC3)nc(C)c2c1`, the “activity, negative = inhibition” value was -5.1% (inactive).

Regarding `CN1CCN(c2ncc3nc(-c4ccc(Cl)cc4)c(=O)n(-c4ccccc4)c3n2)CC1`, the “activity, negative = inhibition” value is -24.2% (inactive).

Take `Cc1oc(-c2cccc(NC(=O)c3ccccc3)c2)nc1CNC(=O)c1cnc2ccccn2c1=O`: the “activity, negative = inhibition” value is -3.94% (inactive).

Regarding `CC(=O)O[C@]1(C(C)=O)CC[C@H]2[C@@H]3CCC4=CC(=O)CC[C@]4(C)[C@@]3(F)[C@@H](O)C[C@@]21C`, the “activity, negative = inhibition” value is -8.39% (inactive).

Regarding `Cn1c(=O)c(-c2ccccc2)nc2cnc(N3CCNCC3)nc21`, the “activity, negative = inhibition” value is -20.6% (inactive).

With `Cc1nc2cnc(N3CCN(C)CC3)nc2n(C[C@H]2CCCO2)c1=O`, the “activity, negative = inhibition” value was -7.61% (inactive).

As to `Cc1nc2cnc(Nc3ccccc3)nc2n(C[C@H]2CCCO2)c1=O`, the “activity, negative = inhibition” value is -3.7% (inactive).

Regarding `COCc1c(C(=O)NC2CCCCC2)cnn1-c1nccc(-c2ccccc2OC)n1`, the “activity, negative = inhibition” value was -15.1% (inactive).

`C=C(C)C1CC=C(CO)CC1` (stereo not drawn): the “activity, negative = inhibition” value is -12.9% (inactive).

Take `Nc1nc2c(ncn2[C@@H]2O[C@H](COP(=O)(O)OP(=O)(O)OP(=O)(O)O)[C@@H](O)C2O)c(=O)[nH]1` (stereo partly drawn): the “activity, negative = inhibition” value was 13.3% (inactive).

As to `CN1CCC(=O)N([C@H](CO)Cc2ccccc2)CC1`, the “activity, negative = inhibition” value is 1.88% (inactive).

Turning to `O=c1c(O)c(Br)ccc2c(Br)c(O)c(O)c(O)c12`, the “activity, negative = inhibition” value was 6.67% (inactive).

Turning to `Cc1c(S(=O)(=O)O)oc2c1C(=O)C(=O)c1c-2ccc2c1CCCC2(C)C`, the Potency is 44.7 µM (active).

For the compound `O=C(/C=C/c1cccc(F)c1)NC1CC1`, the “activity, negative = inhibition” value is 28.6% (inactive).

Regarding `Cc1nnc(C(=O)NC(C)(C)c2nc(C(=O)NCc3ccc(F)cc3)c(O)c(=O)n2C)o1`, the “activity, negative = inhibition” value is 13.2% (inactive).

On to `O=C1CCN(Cc2ccc([N+](=O)[O-])cc2)CCN1[C@H](CO)Cc1ccccc1`, for which the “activity, negative = inhibition” value is -7.03% (inactive).

On to `Nc1nc2c(nc(Cl)n2C2OC(CO)C(O)C2O)c(=O)[nH]1` (stereo not drawn), for which the “activity, negative = inhibition” value was -5.51% (inactive).

Take `COc1cc(-c2cccnc2)cc2c1OCCN(C(=O)Cc1csc(C)n1)C2`: the “activity, negative = inhibition” value was -11.1% (inactive).

Regarding `COc1ccccc1-c1ccc(C(=O)N(C)C(C)c2ccon2)c(N2CCN(c3ccccc3F)CC2)n1` (stereo not drawn), the “activity, negative = inhibition” value was -16.9% (inactive).

With `O=C1CCN(Cc2ccc(-c3ccccc3)cc2)CCN1Cc1ccccn1`, the “activity, negative = inhibition” value is -9.29% (inactive).
